Assay outcomes deposited in PubChem BioAssay by National Center for Advancing Translational Sciences (NCATS).
Shown are actives, neighbours in structure and some others; about 18% of the full set was active somewhere.
RORg inh – ROR gamma (mouse) transcription inhibition; Potency, µM (series often up to 53.6 µM), for the others: at the highest dose activity change, negative = inhibition, hits mostly inhibitors; 310,000 tested, 5.4% active; P51450; Drosophila S2 Gal4-RORgamma UAS-luciferase reporter, 20 h; also: potency is read from the fitted curve at half-maximal effect; nearly all actives have a fitted effect of over 60% in size
Target sequence (P51450 whole entry, looked up, the tested form may be a part): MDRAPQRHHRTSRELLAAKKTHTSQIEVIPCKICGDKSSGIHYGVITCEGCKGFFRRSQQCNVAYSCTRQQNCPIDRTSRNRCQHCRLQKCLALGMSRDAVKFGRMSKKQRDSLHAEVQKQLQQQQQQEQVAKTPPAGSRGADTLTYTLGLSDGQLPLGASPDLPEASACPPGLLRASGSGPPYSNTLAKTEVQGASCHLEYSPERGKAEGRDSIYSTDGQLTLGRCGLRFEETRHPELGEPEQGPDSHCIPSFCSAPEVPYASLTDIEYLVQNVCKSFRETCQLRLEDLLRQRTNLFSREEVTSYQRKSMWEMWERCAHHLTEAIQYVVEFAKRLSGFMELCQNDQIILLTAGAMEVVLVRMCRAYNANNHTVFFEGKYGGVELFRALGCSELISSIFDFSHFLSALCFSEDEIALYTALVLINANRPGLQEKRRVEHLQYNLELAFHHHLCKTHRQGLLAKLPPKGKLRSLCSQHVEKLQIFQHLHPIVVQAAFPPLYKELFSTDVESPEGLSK
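Read-out: Photinus luciferase luminescence; inhibitors lower reporter signal. Insect Schneider cells with Gal4-ROR gamma fusion under metallothionein promoter, UAS reporter; 700 uM final copper sulfate induction, 20 hr, ambient temperature.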
Gal4-VP16 FLuc – inhibits Gal4-VP16 luciferase reporter, ROR gamma counter-screen; Drosophila S2 Gal4-VP16 UAS-luciferase, luminescence, 20 h; Potency, µM (top dose mostly 53.6 µM), inactives show top-dose activity, negative = inhibition, hits mostly inhibitors; 310,000 tested, 3.5% active; AID 2546;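 also: Gal4-VP16 expression switched on by copper sulfate through the metallothionein promoter; potency is read from the fitted curve at half-maximal effect; nearly all actives have a fitted effect of over 50% in size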
LDHA inh – LDHA (human) enzyme inhibition | P00338 | purified LDHA, NADH/diaphorase-resazurin fluorescence; active compounds read low | activity change, % (values are at about 110 or 230 µM) | 480,000 tested, 0.15% active | AID 1347041; in the data active = activity change below about -30%; inconclusive = mostly about -25% to -30%;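 also: plate controls were DMSO wells for no effect and wells without enzyme for full effect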
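Human LDH5 (2 nM) was incubated with 0.06 mM NADH and 0.2 mM pyruvate for 5 min at room temperature in Tris pH 7.4. Remaining NADH was coupled through diaphorase/resazurin, and resorufin fluorescence was read at 0 and 20 min.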
TDP1 cell noCPT – qHTS for Inhibitors of human tyrosyl-DNA phosphodiesterase 1 (TDP1): qHTS in cells in absence of CPT; AID 686978, 2013; 420,000 tested, 15% active; DT40 Tdp1-/- hTDP1 cells, no CPT, ATP luminescence, 48 h; Potency, µM (series often up to 46.2 µM), for the others: top-dose activity change, negative = growth inhibition, hits mostly inhibitors; also: potency is read from the fitted curve at half-maximal effect; nearly all actives have a fitted effect of over 55% in size
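DT40 Tdp1-/-;hTDP1 cells, no CPT (DMSO vehicle only), 400 cells/well; compounds pin-transferred; ≥48 hr, 37 °C; CellTiter-Glo 30 min RT dark, luminescence read.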
DT40 TDP1 CPT – growth inhibition of DT40 Tdp1-/-;hTDP1 cells with camptothecin (screen for TDP1 inhibitors); 420,000 tested, 12% active; Potency, µM (titrated, usually from 46.2 µM), for the others: at the top dose activity change, negative = growth inhibition, actives largely listed as inhibitors; chicken DT40 Tdp1-/-;hTDP1 cells + 20 nM CPT, ATP luminescence, 48 h; also: potency is read from the fitted curve at half-maximal effect; nearly all actives have a fitted effect of over 55% in size
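Chicken DT40 Tdp1-/- cells stably complemented with human TDP1 were seeded at 400 cells/well in medium containing 20 nM camptothecin, exposed to pin-transferred compounds, and grown at 37 °C for at least 48 hr. Viability was read as ATP luminescence.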
IL-1B inflam inh – inhibitors of inflammasome signaling (IL-1 beta secretion) | activity change, % at 57.5 µM | 360,000 tested, 4.7% active | THP-1 LPS/ATP IL-1B secretion, AlphaLISA, 16 h; active compounds read low; in the data active = activity change below about -50%; inconclusive = mostly about -30% to -49%
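Secreted IL-1B measured by AlphaLISA bead assay after 16 h compound exposure of THP-1 cells; compounds (final up to 57.5 uM) added 1 h before LPS (250 ng/mL) and ATP (1.25 mM) stimulation; lower signal means less secretion.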
* marks the source's active call; other numbers are inactive results. Unless noted, calls follow the shape of the dose curve; as a rule, active = well fitted curve in the direction sought with a large enough effect; inconclusive = small, poorly fitted or top-dose-only effect, or another doubt; inactive = no such curve, though single readings can be large; an effect the other way counts as inactive or inconclusive. Unless noted, % is scaled to controls: 0 for no effect and ±100 for the full control effect.

Screening Cc1ccc(S(=O)(=O)c2nc(-c3ccccc3Cl)oc2NCCCN2CCOCC2)cc1 returned RORg inh -13.9%, Gal4-VP16 FLuc 6.2%, LDHA inh -10.6, TDP1 cell noCPT 25.9µM*, DT40 TDP1 CPT inconclusive and IL-1B inflam inh inactive.
Screening NNc1ccncc1 returned LDHA inh 2.4.
CCC(C)(C)n1nnnc1C(c1ccccc1)N1CCN(Cc2ccccc2)CC1 (stereo unspecified) was read as RORg inh 6.2%, Gal4-VP16 FLuc 4.3%, LDHA inh -7.3, TDP1 cell noCPT 6.2%, DT40 TDP1 CPT 19.1% and IL-1B inflam inh -6.0.
Screening Cc1nc2ccc(S(=O)(=O)Nc3cc(-c4nc5cccnc5s4)ccc3C)cc2s1 returned RORg inh -3.2%, Gal4-VP16 FLuc 3.3%, LDHA inh -1.7, TDP1 cell noCPT 20.6µM*, DT40 TDP1 CPT inconclusive and IL-1B inflam inh 42.0.
COc1ccc(-c2nc(C#N)c(NCCc3ccc(F)cc3)o2)cc1 was read as LDHA inh 5.2.
CCOC(=O)C1=C(C)N(C)C(=S)NC1c1ccc(Cl)cc1 (stereo unspecified) was read as RORg inh inconclusive, Gal4-VP16 FLuc 3.55µM*, LDHA inh -5.8, TDP1 cell noCPT -46.2%, DT40 TDP1 CPT inconclusive and IL-1B inflam inh -4.7.
For CC(C)(C)OC(=O)[C@H](Cc1ccccc1)NC(=O)c1nc[nH]c1C(=O)NCC(=O)OCc1ccccc1 the results were RORg inh inconclusive, Gal4-VP16 FLuc inconclusive, LDHA inh 8.1, TDP1 cell noCPT -71.3%, DT40 TDP1 CPT inconclusive and IL-1B inflam inh -4.6.
Screening COc1ccc(CNC(=O)C2(CC3CC(c4ccccc4)=NO3)CCN(C(=O)OC(C)(C)C)CC2)cc1 (stereo unspecified) returned LDHA inh 0.7, TDP1 cell noCPT inconclusive, DT40 TDP1 CPT inconclusive and IL-1B inflam inh -9.7.
`OC(COCCC12CC3CC(CC(C3)C1)C2)CN1CCCC1` (stereo unspecified) gave RORg inh inconclusive, Gal4-VP16 FLuc -26.0%, LDHA inh -2.1, TDP1 cell noCPT inconclusive, DT40 TDP1 CPT 18.4µM* and IL-1B inflam inh -2.1.
`Cc1nonc1C(=O)N1CCCC(Nc2ccc(C(C)C)cc2)C1` (stereo unspecified) gave RORg inh 39.9%, Gal4-VP16 FLuc 18.3%, LDHA inh -4.9, TDP1 cell noCPT 2.31µM*, DT40 TDP1 CPT 33.2% and IL-1B inflam inh 0.4.
CSc1ccc(Cn2c(C)c(C(=O)NCc3ccc4c(c3)OCCO4)sc2=O)cc1 was read as LDHA inh -9.4, TDP1 cell noCPT inconclusive, DT40 TDP1 CPT inconclusive and IL-1B inflam inh -29.6.
O=C(Cc1ccccc1)N/N=C/c1ccccc1OCc1ccc(Cl)cc1 was read as RORg inh -0.6%, Gal4-VP16 FLuc -10.0%, LDHA inh -7.0, TDP1 cell noCPT inconclusive, DT40 TDP1 CPT inconclusive and IL-1B inflam inh -19.8.
For O=S(=O)(Cc1ccc(F)cc1)N1CCc2ccccc21 the results were LDHA inh -5.9.
`COc1cc2c(cc1OC)CN(C(=O)c1cc(C3CC3)nn1-c1ccccc1)CC2` gave LDHA inh 1.9, TDP1 cell noCPT inconclusive, DT40 TDP1 CPT 18.4µM* and IL-1B inflam inh -55.3*.
CCOC(=O)N1CCN(S(=O)(=O)c2ccc(C(=O)N(CCN(C)C)c3nc4ccc(CC)cc4s3)cc2)CC1 was read as RORg inh -21.7%, Gal4-VP16 FLuc -3.4%, LDHA inh -3.3, TDP1 cell noCPT -5.1%, DT40 TDP1 CPT -12.0% and IL-1B inflam inh -18.5.
Screening C/C(CCc1ccc2c(c1)OCO2)=N\N=C(/N)SC1CC(=O)N(c2ccc(Cl)cc2)C1=O (stereo unspecified) returned RORg inh 8.91µM*, Gal4-VP16 FLuc inconclusive, LDHA inh -6.3, TDP1 cell noCPT -20.4%, DT40 TDP1 CPT -20.9% and IL-1B inflam inh 12.4.
Screening COc1ccc2cc(S(=O)(=O)N3CCCC(C)C3)ccc2c1 (stereo unspecified) returned RORg inh 3.7%, Gal4-VP16 FLuc 5.8%, LDHA inh -0.3, TDP1 cell noCPT 23.1µM*, DT40 TDP1 CPT inconclusive and IL-1B inflam inh inconclusive.
`CC(=O)c1c(C)[nH]c(C(=O)CSc2nnc(-c3ccco3)n2Cc2ccccc2)c1C` gave RORg inh inconclusive, Gal4-VP16 FLuc 22.2%, LDHA inh 1.9, TDP1 cell noCPT 16.4µM*, DT40 TDP1 CPT 23.1µM* and IL-1B inflam inh 0.0.
Oc1ccc(N=C/C=C/c2cccc(Br)c2)cc1-c1nc2ccccc2s1 was read as RORg inh inconclusive, Gal4-VP16 FLuc 7.94µM*, LDHA inh 14.9, TDP1 cell noCPT 20.6µM*, DT40 TDP1 CPT 11.6µM* and IL-1B inflam inh -14.9.
`CC(=O)Nc1ccc(N=c2cc([N+](=O)[O-])cc(Cl)n2O)cc1` gave RORg inh inconclusive, Gal4-VP16 FLuc inconclusive, LDHA inh 12.4, TDP1 cell noCPT 14.6µM*, DT40 TDP1 CPT inconclusive and IL-1B inflam inh -53.2*.
For COc1ccc(CNC(=O)C(C)C)cc1 the results were LDHA inh -0.3.
For COc1ccc(S(=O)(=O)Nc2ccccc2OC)cc1NC(=O)CC1CC2CCC1C2 (stereo unspecified) the results were RORg inh -2.7%, Gal4-VP16 FLuc -4.5%, LDHA inh 0.1, TDP1 cell noCPT 16.4µM*, DT40 TDP1 CPT inconclusive and IL-1B inflam inh 2.3.
CCNC(=O)COC(=O)c1c(C)c(CC)nc2ccccc12 was read as LDHA inh 7.9.
CCOC(=O)/C(C#N)=C/c1ccc(OCc2ccc(Cl)cc2Cl)cc1 was read as LDHA inh 1.3.
For COc1ccc(-c2nc3ccccc3o2)cc1NC(=O)CC12CC3CC(CC(C3)C1)C2 the results were LDHA inh 8.8.
For CC(=O)c1ccc(NC(=O)c2ccc(S(=O)(=O)N3CCCC3)cc2)cc1 the results were RORg inh inconclusive, Gal4-VP16 FLuc 7.3%, LDHA inh 1.2, TDP1 cell noCPT 16.4µM*, DT40 TDP1 CPT inconclusive and IL-1B inflam inh 0.0.
`CCOc1ccc(NC(=O)N(Cc2cn(CC)c3ccccc23)C2CCCCCC2)cc1` gave LDHA inh -0.8, TDP1 cell noCPT 20.6µM* and DT40 TDP1 CPT 9.2µM*.
For CC1CCN(C(=O)c2noc3c2CC(C(C)(C)C)CC3)CC1 (stereo unspecified) the results were LDHA inh 5.1.
`O=S(=O)(c1ccccc1)c1nc(-c2ccco2)oc1NCCN1CCOCC1` gave RORg inh -17.0%, Gal4-VP16 FLuc -2.4%, LDHA inh -0.3, TDP1 cell noCPT -3.5%, DT40 TDP1 CPT -19.3% and IL-1B inflam inh 14.0.
For COc1ccc2nc(NC(=O)Nc3ccccc3OC)sc2c1 the results were RORg inh 1.5%, Gal4-VP16 FLuc -0.7%, LDHA inh -6.2, TDP1 cell noCPT 5.17µM*, DT40 TDP1 CPT 9.2µM* and IL-1B inflam inh -6.7.
For CCOC(=O)c1oc2cc(O)ccc2c(=O)c1-c1ccc(Br)cc1 the results were LDHA inh -1.8.
